Laboratory results published in PubChem BioAssay AID1671192 (National Center for Advancing Translational Sciences (NCATS), 2021).
Inconclusive results are not listed. The source made the active and inactive calls. Calls come from the whole dose curve; as a rule, active = well fitted curve in the direction sought with a large enough effect; inconclusive = small, poorly fitted or top-dose-only effect, or another doubt; inactive = no such curve, though single readings can be large or run the other way.

Biological target: Polyunsaturated fatty acid lipoxygenase ALOX15 (Homo sapiens) (UniProt P16050)
Sequence (P16050 whole entry, looked up): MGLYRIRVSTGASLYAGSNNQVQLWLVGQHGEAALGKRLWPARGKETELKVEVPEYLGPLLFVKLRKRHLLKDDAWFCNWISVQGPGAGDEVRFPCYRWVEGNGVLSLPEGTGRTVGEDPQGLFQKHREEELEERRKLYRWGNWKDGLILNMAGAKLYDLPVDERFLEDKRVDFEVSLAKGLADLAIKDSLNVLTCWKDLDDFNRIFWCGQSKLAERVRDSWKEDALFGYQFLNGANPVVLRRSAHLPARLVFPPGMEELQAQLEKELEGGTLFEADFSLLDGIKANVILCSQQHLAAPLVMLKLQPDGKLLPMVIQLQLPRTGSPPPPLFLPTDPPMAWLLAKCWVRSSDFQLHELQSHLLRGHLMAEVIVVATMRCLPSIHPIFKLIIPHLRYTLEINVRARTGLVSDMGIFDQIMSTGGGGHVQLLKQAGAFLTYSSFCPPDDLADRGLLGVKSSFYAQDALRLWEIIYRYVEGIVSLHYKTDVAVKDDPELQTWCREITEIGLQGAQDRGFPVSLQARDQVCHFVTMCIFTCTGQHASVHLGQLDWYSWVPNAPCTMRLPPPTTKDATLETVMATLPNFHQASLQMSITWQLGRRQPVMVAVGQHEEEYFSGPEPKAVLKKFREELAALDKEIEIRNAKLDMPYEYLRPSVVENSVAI
Assay: Counterscreen qHTS for inhibitors of human arachidonate 12S-lipoxygenase (ALOX12): ALOX15 Assay; note: 0% is about no effect
Settings: purified ALOX15 enzyme activity; series mostly up to 110 µM; activity change, negative = inhibition: at the top concentration
Outline: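 Xylenol orange–ferric complex formation, read as the 573 nm to 405 nm absorbance ratio, tracks product from 50 uM arachidonic acid turned over for 30 min at RT. Enzyme is 40 nM ALOX15, pH 7.5 HEPES buffer, compound-preincubated 15 min.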

Row | Compound | activity change, negative = inhibition
1 | COC[C@@H]1CCCN1c1ncnc2c1CN(C1CCNC1)C(=O)CN2C (stereo partly drawn) | 0.659% (inactive)
2 | O=c1[nH]c(C2CCCN(Cc3ccc(-c4ccccc4)cc3)C2)nc2ccc(F)cc12 (stereo not drawn) | -25.5% (inactive)
3 | Cn1cccc1CN1CCC2(CC1)C(=NC1CCCCC1)NC(=O)N2c1cc(F)cc(F)c1 | -4.86% (inactive)
4 | COc1cccc(N2C(=O)NC(=NC3CCCC3)C23CCN(CC2CC2)C3)c1 (stereo not drawn) | -4.92% (inactive)
5 | CC(=O)N1CCC2(CC1)CN(C(=O)Cc1csc(N)n1)Cc1ccccc1O2 | -4.11% (inactive)
6 | Cc1ccc(-c2cccc(CN)c2)c(C)c1 | 14% [at 146 µM] (inactive)
7 | C[S+](=O)([O-])N1Cc2ccccc2OC2(CCN(C(=O)c3ccc(N)nc3)CC2)C1 | -15.1% (inactive)
8 | O=C(c1ccc2c(c1)OCO2)N1CCCC1c1nnc2n1CCNC2 (stereo not drawn) | -14.1% (inactive)
9 | COc1cccc(N2C(=O)NC(=NC3CCCCC3)C23CCCN([S+](=O)([O-])c2cccc(C(F)(F)F)c2)C3)c1 (stereo not drawn) | -22% (inactive)
10 | Cc1cc(C(=O)NC2CC2)c2c(C3CCNCC3)noc2n1 | -15.2% [at 146 µM] (inactive)
11 | Cc1cccc(CN2CCCC23Cc2ccccc2CNC3=O)c1 (stereo not drawn) | -11% [at 146 µM] (inactive)
12 | O=Cc1ccccc1-c1ccc(OC(F)(F)F)cc1 | 0.731% [at 233 µM] (inactive)
13 | Cc1cc(C(=O)NCc2cccs2)c2c(C3CCNC3)noc2n1 (stereo not drawn) | -7.35% [at 146 µM] (inactive)
14 | CN(C)C(=O)N1Cc2ccccc2OC2(CCN(C(=O)Cc3cnc[nH]3)CC2)C1 | 9.22% (inactive)
15 | CC(=O)Nc1ccc(CN2CCC(c3nc4ccc(C)cc4c(=O)[nH]3)CC2)cc1 | 6.35% (inactive)
16 | O=C(c1cc(C2CC2)nc2c1c(C1CCCN1)nn2-c1ccccc1)N1CCC(F)CC1 (stereo not drawn) | -9.46% (inactive)
17 | O=C(C1CCCC1)N1Cc2ccccc2CC2(CCN(Cc3cccnc3)C2)C1 (stereo not drawn) | -8.8% (inactive)
18 | O=C1NCc2ccccc2CC12CCN(Cc1ccc(F)cc1)C2 (stereo not drawn) | -11.6% [at 146 µM] (inactive)
19 | O=[S+]([O-])(c1ccccc1)N1CC(Oc2ccc(F)c(F)c2)C1 | -9.6% [at 146 µM] (inactive)

Row | Compound | activity change, negative = inhibition
20 | NCC(=O)N1CCC2(CC1)CN(C(=O)Cc1cccc(Cl)c1)CCO2 | -12.9% (inactive)
21 | Cc1ccc(-c2cccc(CN)c2)cc1Cl | -12.2% [at 146 µM] (inactive)
22 | CC(=O)NC1CC2(CCN(C(=O)Cc3c(C)noc3C)CC2)Oc2ccccc21 (stereo not drawn) | -16.5% (inactive)
23 | CN(C)CCC(=O)N1Cc2ccccc2CC2(CCCN(C)C2)C1 (stereo not drawn) | -0.887% [at 146 µM] (inactive)
24 | Fc1ccc(CN2CC(Oc3ccc4c(c3)OCO4)C2)cc1 | 6.88% [at 146 µM] (inactive)
25 | CC(=O)N1Cc2ccccc2CC2(CCN(Cc3ccncc3)C2)C1 (stereo not drawn) | -26.4% [at 146 µM] (inactive)
26 | Cc1ccc(-c2cccc(CN3CCCC(c4nc5ccc(F)cc5c(=O)[nH]4)C3)c2)c(C)c1 (stereo not drawn) | 131% (inactive)
27 | CC(=O)NCCC(=O)N1Cc2ccccc2CC2(CCCN2CCc2ccc(C)cc2)C1 (stereo not drawn) | 12.2% (inactive)
28 | O=C1Nc2ccccc2CN(CC2CCCCC2)C12CCNCC2 | -14.5% (inactive)
29 | CNC(=O)c1cn2c(n1)CN([S+](C)(=O)[O-])CC2 | -5.06% [at 146 µM] (inactive)
30 | CC(CO)Nc1ncnc2c1CN(C1CCCNC1)C(=O)CN2C (stereo not drawn) | -22.8% [at 146 µM] (inactive)
31 | O=C1NCc2ccccc2CC12CCN(Cc1cccc(F)c1F)CC2 | -27.9% (inactive)
32 | COc1cccc([S+](=O)([O-])N2CCn3c(nn(-c4ccc(Cl)cc4)c3=O)C2)c1 | 4.67% (inactive)
33 | CC1CCCCC1Nc1ncnc2c1CN(C1CCCNCC1)C(=O)CN2C (stereo not drawn) | -23.7% (inactive)
34 | CN1CC(=O)N(C2CCNCC2)Cc2c(NC3CCCCC3O)ncnc21 (stereo not drawn) | -2.53% (inactive)
35 | CCN1CCCC2(Cc3ccccc3CN(C(=O)c3ccccc3)C2)C1 (stereo not drawn) | -13.9% [at 146 µM] (inactive)
36 | CN1CC(=O)N(C2CCCNC2)Cc2c(NCC3CCCCCC3)ncnc21 (stereo not drawn) | -11.2% (inactive)
37 | COc1ccc(C(=O)N2CC(Oc3ccc4c(c3)OCO4)C2)cc1 | 10.5% [at 146 µM] (inactive)
38 | CN1CC(=O)N(c2ccc(Cl)cc2)Cc2c(NCC3CC3)ncnc21 | -18.4% (inactive)
